F508del corr = CFTR F508del correction in bronchial cells; CFBE cells, YFP halide quenching; stimulated with forskolin plus potentiator P3; % fluorescence drop versus neutral controls; activity (quench increase), % at 7.58 µM; 350,000 compounds, 0.36% hits;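 active means mean added fluorescence quench of at least 8% versus neutral control, with both replicates also reaching 8%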;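 further: cells transiently co-express mutant CFTR-F508del with the halide-sensitive YFP; corrector assay measuring rescue of mutant channel to the surface after 24 h compound exposure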
HIV Env fusion = inhibitors of HIV Env-mediated cell fusion; 360,000 compounds, 1.1% hits; inhibition, % at 12.3 µM; HeLa-JRFL Env/CEM21 cell fusion, luciferase; AID 651610;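 active means mean replicate inhibition score of at least 50 and every replicate individually at or above 50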
PAX8 reporter = lowers PAX8-driven luciferase in RMG-I cells | AID 652154 | inhibition, % at 12.6 µM | 360,000 compounds, 1.2% hits | RMG-I TPO-luciferase reporter, SteadyGlo, 24 h;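 active means mean replicate inhibition at least 60% with every replicate also reaching 60%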;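 further: luciferase light reporting Pax8 driven TPO promoter activity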
PGC1a acetyl inh = PGC1a acetylation modulation, inhibitor mode; U2OS PGC1a acetylation, AlphaScreen anti-acetyl-lysine; with virally co-expressed GCN5 acetyltransferase; inhibition, % at 15.6 µM; 350,000 compounds, 0.17% hits; AID 651687;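 active means every replicate shows inhibition of at least 40%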
EWS-Fli block = inhibitors of EWS/Fli oncoprotein transcriptional activity. 350,000 compounds, 0.67% hits. AID 651661. inhibition, % at 12.6 µM. A673 NR0B1-luciferase reporter, viability-normalised;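 active means mean inhibition of at least 50% after viability correction, with every replicate also passing that limit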;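 further: firefly luciferase signal divided by Alamar Blue viability fluorescence both relative to DMSO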
GSIS activator = GLuc luminescence reporter in INS-1E cells, primary screen for activators of glucose-dependent secretion of insulin; INS-1E GLuc reporter insulin secretion, 2-3 h; 370,000 compounds, 0.61% hits; activation, % at 16.6 µM;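 active means lowest replicate activation of at least 40%, so every replicate reaches that level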
Hits are given with their value; – = inactive; ? = inconclusive; · = not tested or not shown; ! = not active in a repeat; [ ] = remark or other dose. Shown are actives, neighbours in structure and some others; about 2.7% of the full set was active somewhere.

SMILES	F508del corr	HIV Env fusion	PAX8 reporter	PGC1a acetyl inh	EWS-Fli block	GSIS activator
CC(C)(C)N(Cc1ccccc1)C(=O)c1cccs1	–	–	–	–	–	·
CCOC(=O)c1cnn(CCOC(=O)c2cccc(F)c2)c1NC(=O)c1cccc(F)c1	–	·	110	·	–	–
Cn1c(=O)oc2cc(S(=O)(=O)NCCC(=O)NC3CCCc4ccccc43)ccc21 (stereo unspecified)	–	·	·	–	–	·
COc1ccccc1NC(=O)N(C)C[C@H]1Oc2cc(Br)ccc2S(=O)(=O)N([C@@H](C)CO)C[C@@H]1C	–	–	–	–	–	–
CCC(C)Oc1cc(-c2ccnc(Nc3cccc(Cl)c3)n2)ccn1 (stereo unspecified)	–	66.3	–	·	–	–
CCOCC(=O)NC1CCc2cc(OC)c(OC)c(OC)c2-c2ccc(SC)c(=O)cc21 (stereo unspecified)	–	·	86	–	?	–
OC1c2cc(Br)ccc2N=C2CCCN21 (stereo unspecified)	–	–	–	–	–	–
Cc1cc(O)c2c(-c3ccccc3)cc(=O)oc2c1	·	–	–	–	·	·
COC(=O)[C@@]1(Sc2ccc(C)cc2)CC(=O)N(C(=O)CCc2ccccc2)[C@@H]1c1ccccc1	–	–	–	·	–	–
O=C(N/N=C/c1c(O)ccc2ccccc12)c1cccc(C(F)(F)F)c1	·	–	69.8	·	·	–
COc1ccc2c3c(n(C)c2c1)[C@@H](CO)N(Cc1ccccc1F)CC31CCN(C(=O)C2CCC2)CC1	–	·	·	–	–	–
CN(C)CC(=O)N1[C@@H](CO)[C@H](c2ccccc2)C12CN(C(=O)C1CCCC1)C2	·	·	·	·	·	–
COC(=O)[C@H](Cc1ccccc1)N(C)S(=O)(=O)c1cccc(S(=O)(=O)N(C)[C@@H](Cc2ccccc2)C(=O)OC)c1	–	–	–	–	–	–
Cc1ccc(S(=O)(=O)N(C)C[C@@H]2Oc3ccc(NC(=O)C4CCCCC4)cc3CC(=O)N([C@@H](C)CO)C[C@@H]2C)cc1	–	78.9[16.7 µM]	·	–	–	–
C[C@@H]1CCCCO[C@H](CN(C)Cc2ccc(Cl)c(Cl)c2)[C@H](C)CN([C@@H](C)CO)C(=O)c2cc(NS(=O)(=O)c3cn(C)cn3)ccc2O1	–	–	–	–	–	–
CC(C)CC(NS(=O)(=O)c1ccc2c(c1)oc(=O)n2C)C(=O)NC1CCCc2ccccc21 (stereo unspecified)	–	58	–	–	–	–
COc1ccc(NC(=O)N[C@H]2CC[C@H](CCn3cc(-c4ccccc4F)nn3)O[C@@H]2CO)cc1	–	–	–	69.1	–	–
O=C(NCc1cccs1)C1Cc2c(-c3ccc(Cl)cc3)ccnc2O1 (stereo unspecified)	–	–	·	–	70	·
C[C@@H]1CN([C@H](C)CO)C(=O)c2cc(/C=C/c3ccccc3)cnc2O[C@H]1CN(C)S(=O)(=O)c1ccccc1F	–	–	–	–	–	–
C[C@H](CO)N1C[C@H](C)[C@@H](CN(C)CC2CCOCC2)Oc2ncc(Br)cc2C1=O	–	?	–	88.9!	–	–
CO[C@H]1CN(C)C(=O)c2ccc(NC(=O)C3CCC3)cc2OC[C@@H](C)N(Cc2ccc(F)cc2)C[C@H]1C	–	·	–	·	–	–
COCCNC(=O)C[C@H]1C=C[C@H](NC(=O)NC2CCCCC2)[C@@H](CO)O1	–	–	–	–	–	–
N#CCC(=O)N/N=C/c1cn(Cc2cccc3ccccc23)c2ccccc12	11	–	–	–	53	–
C/C=C/c1ccc(C2[C@@H]3CN(S(=O)(=O)c4ccccc4)C[C@H]2N3)cc1 (stereo partly specified)	–	·	–	–	–	–
CC1=NN(c2ccc(C)c(C)c2)C(=O)/C1=C\C=C\c1ccc([N+](=O)[O-])o1	–	–	70	59	67	–
SMILES	F508del corr	HIV Env fusion	PAX8 reporter	PGC1a acetyl inh	EWS-Fli block	GSIS activator
COc1cccc(NC(=O)N(C)C[C@@H]2Oc3cc(C#Cc4ccc(F)cc4)ccc3S(=O)(=O)N([C@@H](C)CO)C[C@H]2C)c1	–	–	·	–	–	–
C[C@H]1CN([C@@H](C)CO)C(=O)Cc2cc(NC(=O)C3CCCCC3)ccc2O[C@@H]1CN(C)C(=O)NC1CCCCC1	–	·	–	–	–	–
COc1ccc(CNCC(O)COc2ccc(C(C)(C)c3ccccc3)cc2)cc1 (stereo unspecified)	–	–	–	·	–	73
Cc1ccc(S(=O)(=O)N2C[C@@H]3CCCC[C@@H]3[C@@H](C)[C@H]2c2cn(Cc3ccccc3)c3ncccc23)cc1	–	70	?	–	–	–
Cc1cccc(C(=O)Nc2ccc(C(=O)/C=C/c3ccncc3)cc2)c1	–	–	–	–	71	–
O=C(c1ccc(Cl)c(Cl)c1)N1CCC(=O)N([C@H](COCc2cccc(C(F)(F)F)c2)Cc2ccccc2)CC1	–	92	–	·	–	–
COc1cccc(CNC(=O)N[C@@H](CC(C)C)C(=O)O)c1	·	·	·	–	·	50
CN(C)c1ccc(O)c2c1CC1CC3[C@@H](N(C)C)C(=O)C(C(N)=O)C(=O)[C@]3(O)C(=O)C1C2=O (stereo partly specified)	–	87	–	–	–	·
O=c1[nH]c(=O)n(C2OC(CO)C(O)C2O)cc1F (stereo unspecified)	·	·	·	–	·	·
COc1ccccc1Nc1nc(N)nc(CCl)n1	–	–	105	–	57	–
COc1ccc(S(=O)(=O)Nc2ccc3c(c2)C(=O)N([C@@H](C)CO)C[C@@H](C)[C@@H](CN(C)S(=O)(=O)c2ccc(Cl)cc2)OCCCC[C@@H](C)O3)cc1	–	–	69	–	–	–
Cc1ccc(S(=O)(=O)c2ccc([N+](=O)[O-])o2)cc1	–	–	126.6	·	–	98.6
CCC(C)NC(=O)c1nc2c(nnn2Cc2ccccc2Cl)c(=O)[nH]1 (stereo unspecified)	–	–	–	·	–	–
Cc1ccnc2c1ccc1c(C)ccnc12	·	·	·	–	·	·
O=S1(=O)CCO[C@H]2Cc3ccccc3[C@H]2N1Cc1cccc(C(F)(F)F)c1	–	66	–	–	–	–
CCCC(=O)Nc1ccc2c(c1)OC[C@@H](C)N(C(=O)c1ccncc1)C[C@@H](C)[C@@H](OC)CN(C)C2=O	–	–	–	–	–	–
C[C@@H]1CN([C@H](C)CO)S(=O)(=O)c2ccc(/C=C/c3ccccc3)cc2O[C@H]1CN(C)C(=O)NC1CCCCC1	9.6	·	–	–	–	–
C[C@H](CO)N1C[C@H](C)[C@@H](CN(C)C(=O)C2CCCCC2)Oc2cc(-c3ccncc3)ccc2S1(=O)=O	–	–	·	–	–	–
CCCCNC(=S)N1CCn2cccc2C1c1ccc(F)cc1 (stereo unspecified)	–	58	–	–	–	–
O=C(NN=Cc1ccc2c(c1)OCO2)c1ccc([N+](=O)[O-])cc1	–	–	–	·	–	–
O=C(C1CCC1)N1CC2(C1)[C@H](c1ccccc1)[C@H](CO)N2C(=O)c1cccnc1	–	·	·	–	–	–
CC[n+]1c(/C=C/c2ccc(OC)c(OC)c2)ccc2ccccc21	–	–	–	·	–	–
C[C@@H]1CN([C@H](C)CO)C(=O)c2cc(NS(=O)(=O)c3ccc(Cl)cc3)ccc2O[C@@H](C)CCCCO[C@H]1CN(C)C(=O)C1CCCCC1	–	–	85.4	–	–	–

Screening results deposited in PubChem by Broad Institute.
